{"source": "PubChem BioAssay AID977608", "origin": "cited, not measured here", "assay": "literature IC50 values for PDB complexes, PDB-derived complexes (AID 977608)", "conditions": "PDB protein-ligand complexes", "note": "Among all 4,300 compounds or so, about 4,300 (100%) were called active. Cut-off not given; nearly all actives show IC50 up to about 1400 µM. So high a share suggests a set chosen from earlier hits. The list shows a part of the results. Square brackets hold non-standard residues; d marks the D form. Residues, ends and D or L forms follow the SMILES beside them. Peptide text beside a SMILES is read from it. * marks the point of attachment. Orn(CH(NH2)2) = NC(N)NCCC[C@H](N)C(=O)O; Abu = CC[C@H](N)C(=O)O; Dap = NC[C@H](N)C(=O)O; Propionyl = CCC(=O)*", "data": [{"compound": "CN(C)CCNC1CCN2NC=C(c3cn[nH]c3)C2N1", "note": "(stereo not drawn)", "values": [{"measurement": "IC50", "setting": "protein: Serine/threonine-protein kinase pim-1, PDB entry 4mbi", "value": "0.007 µM (active)"}]}, {"compound": "Cc1ccc(C(=O)Nc2ccc(S(O)(O)O)c3cccc(S(O)(O)O)c23)cc1NC(=O)c1cccc([N+](=O)[O-])c1", "values": [{"measurement": "IC50", "setting": "protein: mNV-RdRp, PDB entry 4nru", "value": "0.115 µM (active)"}]}, {"compound": "CCCCCCCC(=O)O[C@@H]1[C@@H](OC(=O)[C@H](C)CC)[C@@H](C)[C@@H]2[C@H]1[C@@](C)(OC(C)=O)C[C@H](OC(=O)CCC)[C@@]1(O)[C@H]2O[C@@H](O)[C@@]1(C)O", "values": [{"measurement": "IC50", "setting": "protein: Sarcoplasmic/endoplasmic reticulum calcium ATPase 1 (SERCA1a), PDB entry 3n5k", "value": "0.0002 µM (active)"}]}, {"compound": "O=C(Nc1cnn(-c2cccc(C(=O)Nc3cnn([C@H]4CCNC4)c3)c2)c1)Nc1ccccc1Cl", "values": [{"measurement": "IC50", "setting": "protein: Mitogen-activated protein kinase 10 JNK3, PDB entry 4whz", "value": "0.001 µM (active)"}]}, {"compound": "Cc1nc2ccccc2[n+]([O-])c1C", "values": [{"measurement": "IC50", "setting": "protein: Peroxiredoxin-1, PDB entry 4kw6", "value": "374 µM (active)"}]}, {"compound": "CC(C)C[C@@H]1NC(=O)c2c1c1c3ccccc3n(CCCCN)c1c1[nH]c3ccccc3c21", "values": [{"measurement": "IC50", "setting": "protein: Proto-oncogene tyrosine-protein kinase Src, PDB entry 4mcv", "value": "0.0013 µM (active)"}]}, {"compound": "O=C[N+](=O)CCC[P+](O)(O)O", "values": [{"measurement": "IC50", "setting": "protein: E. coli 1-deoxy-D-xylulose 5-phosphate reductoisomerase (DXR), PDB entry 1onp", "value": "0.03 µM (active)"}, {"measurement": "IC50", "setting": "protein: Oxidoreductase, PDB entry 3upy", "value": "2.39 µM (active)"}]}, {"compound": "NC(=O)C[C@@H]1NC(=O)C2(CCCCC2)NC(=O)C[C@@H](c2ccc(C[P+](O)(O)O)cc2)/C=C/C[C@@H](Cc2cccc3ccccc23)CNC1=O", "values": [{"measurement": "IC50", "setting": "protein: growth factor receptor binding protein SH2 domain, PDB entry 1x0n", "value": "0.02 µM (active)"}]}, {"compound": "CC(C)C1=CC2=C(C(O)C1=O)[C@@]1(C)CCCC(C)(C)[C@@H]1C(=O)C2", "note": "(stereo partly drawn)", "values": [{"measurement": "IC50", "setting": "protein: Farnesyl pyrophosphate synthase HsFPPS-5, PDB entry 4p0v", "value": "1.2 µM (active)"}]}, {"compound": "O=C(c1csc(-c2ccsc2)n1)n1ccc2ccccc21", "values": [{"measurement": "IC50", "setting": "protein: 3-OXOACYL-[ACYL-CARRIER-PROTEIN] REDUCTASE FABG, PDB entry 4bo6", "value": "0.18 µM (active)"}]}, {"compound": "H-ETFEHWWSQLLS-OH", "values": [{"measurement": "IC50", "setting": "protein: E3 ubiquitin-protein ligase Mdm2, PDB entry 3jzs", "value": "0.008 µM (active)"}, {"measurement": "IC50", "setting": "protein: Human Protein Mdm4, PDB entry 3jzq", "value": "0.11 µM (active)"}]}, {"compound": "CC[C@H](C)[C@H](NC(=O)[C@H](Cc1ccccc1)NC(=O)[C@H](Cc1ccc(O)cc1)NC(=O)[C@H](CCC(=O)O)NC(=O)[C@@H](N)CCCCN)C(=O)O", "note": "(tested in a mixture with another compound) (H-KEYFI-OH)", "values": [{"measurement": "IC50", "setting": "protein: HLA class I histocompatibility antigen, A-2 alpha chain HLA-A*0201, PDB entry 4u6x", "value": "0.414 µM (active)"}]}, {"compound": "H-SDFEEFSLDDIEQ-OH", "values": [{"measurement": "IC50", "setting": "protein: ?-thrombin, PDB entry 1thr", "value": "4.2 µM (active)"}]}, {"compound": "H-LTFEHWWAQLTS-OH", "values": [{"measurement": "IC50", "setting": "protein: E3 ubiquitin-protein ligase Mdm2, PDB entry 3jzr", "value": "0.036 µM (active)"}, {"measurement": "IC50", "setting": "protein: Human Protein Mdm4, PDB entry 3jzp", "value": "0.25 µM (active)"}]}, {"compound": "C#Cc1csc2c1NC(NC1CCCC1)=[N+](CC)C2O", "note": "(stereo not drawn)", "values": [{"measurement": "IC50", "setting": "protein: High affinity cAMP-specific 3',5'-cyclic phosphodiesterase 7A PDE7A, PDB entry 4pm0", "value": "0.045 µM (active)"}]}, {"compound": "N#Cc1ccc(-c2ccc(OCC(=O)O)cc2CN2CCN(c3ccccn3)CC2)cc1", "values": [{"measurement": "IC50", "setting": "protein: PANTOTHENATE KINASE, PDB entry 4bfy", "value": "0.12 µM (active)"}]}, {"compound": "CCc1c(N2CCOCC2=O)cccc1S(=O)(=O)N[C@@H](Cc1cc(-c2ccc(Cl)s2)on1)C(=O)N1CCC(OC)CC1", "values": [{"measurement": "IC50", "setting": "protein: COAGULATION FACTOR X LIGHT CHAIN & COAGULATION FACTOR X, PDB entry 4btt", "value": "0.00143 µM (active)"}]}, {"compound": "COCCOCCc1c(C)c2cc(OC)c(O)c(C)c2oc1=O", "values": [{"measurement": "IC50", "setting": "protein: Serine/threonine-protein kinase/endoribonuclease IRE1-alpha, PDB entry 4pl3", "value": "0.29 µM (active)"}]}, {"compound": "Cc1cc(O)c(C(C)C)cc1N=O", "values": [{"measurement": "IC50", "setting": "protein: Serine/threonine-protein kinase PLK1, PDB entry 4h71", "value": "35.6 µM (active)"}]}, {"compound": "Oc1ccc(-c2nc(-c3ccc(F)cc3)c(-c3ccncc3)[nH]2)cc1", "values": [{"measurement": "IC50", "setting": "protein: Bromodomain-containing protein 4 BRD4-1, PDB entry 4o77", "value": "2.5 µM (active)"}]}, {"compound": "N#Cc1ccc(O)cc1F", "values": [{"measurement": "IC50", "setting": "protein: M-phase inducer phosphatase 2 CDC25B, PDB entry 4wh7", "value": "5000 µM (active)"}]}, {"compound": "CC(=O)N1CCC[C@H]([C@]2(Cc3cccc(Cl)c3)C(=O)Nc3cc(Cl)ccc32)C1", "values": [{"measurement": "IC50", "setting": "protein: Humanized Xenopus E3 ubiquitin-protein ligase Mdm2, PDB entry 4lwt", "value": "3.9 µM (active)"}]}, {"compound": "CCOc1c(I)cc(Cl)cc1CNCCCNC(=O)Nc1ccsc1", "values": [{"measurement": "IC50", "setting": "protein: Trypanosoma brucei methionyl-tRNA synthetase, PDB entry 4mw7", "value": "10 µM (active)"}]}, {"compound": "OCc1cc(-c2cn[nH]c2-c2ccc(F)cc2)ccn1", "values": [{"measurement": "IC50", "setting": "protein: Casein kinase I isoform delta, PDB entry 4kbc", "value": "0.0142 µM (active)"}]}, {"compound": "COc1ccccc1-n1c(-c2cc(O)ccc2C)c[n+]2c3c(=O)[nH]c(=O)n(C)c3[nH]c12", "values": [{"measurement": "IC50", "setting": "protein: EPH receptor A3, PDB entry 4gk2", "value": "0.0016 µM (active)"}]}, {"compound": "O=C1CCN(c2cccc([N+](=O)[O-])c2)C(=O)N1", "values": [{"measurement": "IC50", "setting": "protein: Bifunctional protein GlmU, PDB entry 4kpz", "value": "1950 µM (active)"}]}, {"compound": "CSCC[C@H](NC(=O)[C@@H]1CCCN1C(=O)CNC(=O)[C@H](CO[P+](O)(O)O)NC(=O)[C@H](Cc1ccc(O)cc1)NC(=O)[C@@H](NC(=O)[C@@H](N)CCCNC(N)N)[C@@H](C)O)C(=O)N[C@@H](CC(N)=O)C(=O)N[C@@H](CCCCN)C(=O)N[C@H](C(=O)O)C(C)C", "values": [{"measurement": "IC50", "setting": "protein: HLA class I histocompatibility antigen, PDB entry 3bh9", "value": "0.117 µM (active)"}]}, {"compound": "CC[C@H](NC(=O)[C@@H](NC(=O)[C@@H]1CCCN1C(=O)[C@H](CCCNC(N)N)NC(=O)[C@@H](N)CC(C)C)C(C)C)C(=O)N[C@@H](CCSC)C(=O)N[C@H](C(=O)N[C@@H](CCCNC(N)N)C(=O)N1CCC[C@H]1C(=O)N[C@H](C(=O)N[C@H](C(=O)O)C(C)C)[C@@H](C)O)C(C)C", "note": "(H-L[Orn(CH(NH2)2)]PV[Abu]MV[Orn(CH(NH2)2)]PTV-OH)", "values": [{"measurement": "IC50", "setting": "protein: E3 ubiquitin-protein ligase SIAH1, PDB entry 4i7b", "value": "2 µM (active)"}]}, {"compound": "CCC(=O)NC[C@H](NC(=O)[C@@H](NC(=O)[C@@H]1CCCN1C(=O)[C@H](CCCNC(N)N)NC(=O)[C@H](CC(C)C)NC(=O)[C@@H](N)CCCCN)C(C)C)C(=O)N[C@@H](CCSC)C(=O)N[C@H](C(=O)N[C@@H](CCCNC(N)N)C(=O)N1CCC[C@H]1C(=O)N[C@@H](Cc1c[nH]c2ccccc12)C(=O)N[C@H](C(=O)N[C@@H](CCCNC(N)N)C(=O)O)C(C)C)C(C)C", "note": "(H-KL[Orn(CH(NH2)2)]PV[Dap](Propionyl)MV[Orn(CH(NH2)2)]PWV[Orn(CH(NH2)2)]-OH)", "values": [{"measurement": "IC50", "setting": "protein: E3 ubiquitin-protein ligase SIAH1 (T156C mutation), PDB entry 4i7c", "value": "0.006 µM (active)"}]}, {"compound": "CCC(=O)NCCCC[C@H](NC(=O)[C@@H]1CCCN1C(=O)[C@H](CCCNC(N)N)NC(=O)[C@@H](NC(=O)[C@H](CCSC)NC(=O)[C@H](C)NC(=O)[C@@H](NC(=O)[C@@H]1CCCN1C(=O)[C@H](CCCNC(N)N)NC(=O)[C@H](CC(C)C)NC(=O)[C@H](CCCCN)NC(C)=O)C(C)C)C(C)C)C(=O)N[C@H](C(=O)N[C@@H](CCCNC(N)N)C(=O)O)C(C)C", "note": "(Ac-KL[Orn(CH(NH2)2)]PVAMV[Orn(CH(NH2)2)]PK(Propionyl)V[Orn(CH(NH2)2)]-OH)", "values": [{"measurement": "IC50", "setting": "protein: E3 ubiquitin-protein ligase SIAH1, PDB entry 4i7d", "value": "0.1 µM (active)"}]}]}
